Molecules are shown by their SMILES. In all, about 39,000 compounds went through this assay and about 3,300 (8.5%) were called active. The full list was thinned out, with actives kept by preference.

In this assay the test system is HepG2. Kind of assay: cytotoxicity call (relative viability < 0.9). Conditions: 10 µM.
As for `COc1cc2c(cc1OC)CN(CCc1ccc(NC(=O)c3cccc4c(=O)c5cccc(OC)c5[nH]c34)cc1)CC2`, the cytotoxicity call was “inactive”.
The value for `O=C(C[C@@H]1C[C@H]2c3cc(NC(=O)NC4CCCC4)ccc3O[C@H]2[C@@H](CO)O1)NCc1ccc2c(c1)OCO2` was “inactive”; that for `C[N+](C)(CCOc1ccccc1)Cc1ccccc1.O=C(O)c1cc2ccccc2c(Br)c1O` was “inactive”; that for `Nc1ncnc2c1ncn2[C@H]1CCCO1` was “inactive”.
The value for `C[C@H](CO)N1C[C@H](C)[C@@H](CN(C)CC2CCCCC2)OCCCC[C@H](C)Oc2ccc(NC(=O)Nc3ccccc3)cc2C1=O` was “inactive”.
With `COCC(=O)N1C[C@@H](C)[C@H](OC)CN(C)C(=O)c2ccc(NC(=O)Nc3ccccc3)cc2OC[C@H]1C`, the cytotoxicity call was “inactive”.
To `C[C@H]1CN([C@@H](C)CO)C(=O)c2cc(C3=CCCCC3)cnc2O[C@@H]1CN(C)C(=O)CN1CCOCC1` belongs “inactive”; to `Cc1ccc(S(=O)(=O)N2C[C@@H](O)COC[C@H]3O[C@H](CC(=O)NCc4ccccc4Cl)CC[C@@H]32)cc1`, “inactive”.
Take `C[C@@H]1O[C@@H](O[C@H]2[C@H](O[C@H]3[C@H](O)[C@@H](C(=O)O)O[C@@H](O[C@H]4CC[C@]5(C)[C@H]6CC[C@]78OC[C@@]9(CCC(C)(C)C[C@@H]97)[C@H](O)C[C@@]8(C)[C@]6(C)CC[C@H]5C4(C)C)[C@@H]3OC3O[C@H](CO)[C@@H](O)[C@H](O)[C@H]3O)O[C@H](CO)[C@H](O)[C@@H]2O)[C@H](O)[C@H](O)[C@H]1O` (stereo partly specified): the cytotoxicity call is “active”.
The value for `C[C@@H]1CN([C@H](C)CO)C(=O)CCCn2nncc2CO[C@@H]1CN(C)S(=O)(=O)c1cn(C)cn1` was “inactive”; that for `COc1ccc(S(=O)(=O)Nc2ccc3c(c2)C(=O)N([C@H](C)CO)C[C@H](C)[C@H](CN(C)C(=O)CCC(F)(F)F)OCCCC[C@H](C)O3)cc1` was “inactive”.
To `C[C@H]1CN([C@@H](C)CO)C(=O)c2cccc(NC(=O)c3nc4ccccc4s3)c2O[C@@H]1CN(C)C(=O)Nc1ccc(F)cc1` belongs “inactive”; to `C[C@H](CO)N1C[C@H](C)[C@H](CN(C)C(=O)Nc2ccc3c(c2)OCO3)Oc2ccc(N(C)C)cc2CC1=O`, “inactive”.
The value for `Cc1ccc(S(=O)(=O)N(C)C[C@@H]2Oc3ncc(C#CCC(C)C)cc3C(=O)N([C@H](C)CO)C[C@H]2C)cc1` was “inactive”; that for `COc1ccc(NC(=O)Nc2ccc3c(c2)C(=O)N([C@@H](C)CO)C[C@@H](C)[C@H](CN(C)S(=O)(=O)c2ccccc2)OCCCC[C@@H](C)O3)cc1` was “inactive”.
Regarding `COc1ccc(NC(=O)Nc2ccc3c(c2)C(=O)N([C@@H](C)CO)C[C@H](C)[C@@H](CN(C)S(=O)(=O)c2cccs2)OCCCC[C@@H](C)O3)cc1`, the cytotoxicity call is “active”.
To `CO[C@H]1O[C@H](CO)[C@@H](OC(=O)Nc2ccc3c(c2)OCO3)[C@@H]2OC(=O)[C@H](Cc3cccc(Br)c3)C/C=C/C[C@@H](Cc3cccc(Br)c3)C(=O)O[C@@H]12` belongs “inactive”; to `Cc1noc(C)c1S(=O)(=O)Nc1ccc2c(c1)CC(=O)N([C@@H](C)CO)C[C@@H](C)[C@@H](CN(C)C(=O)Nc1ccc3c(c1)OCO3)O2`, “inactive”; to `C[C@@H]1CCCCO[C@H](CN(C)S(=O)(=O)c2ccc(F)cc2)[C@H](C)CN([C@H](C)CO)C(=O)c2cc(NC(=O)Nc3ccc(F)cc3)ccc2O1`, “active”.
The value for `C[C@H]1CN([C@@H](C)CO)C(=O)c2cc(NC(=O)C3CC3)ccc2O[C@H]1CN(C)S(=O)(=O)c1cn(C)cn1` was “inactive”; that for `C[C@H]1CN([C@@H](C)CO)C(=O)c2cccc(NC(=O)Nc3ccccc3)c2O[C@H]1CN(C)Cc1ccc(Oc2ccccc2)cc1` was “inactive”.
On to `C[C@@H]1CN([C@@H](C)CO)C(=O)Cc2cc(NC(=O)Cc3cn(C)c4ccccc34)ccc2O[C@@H]1CN(C)Cc1ccc(C(F)(F)F)cc1`, for which the cytotoxicity call was “active”.
The value for `COc1ccc(cc1)CN1C[C@]2(CN(C2)S(=O)(=O)c2cn(cn2)C)c2c([nH]c3cc(ccc23)OC)[C@H]1CO` was “inactive”; that for `CC(C)NC(=O)N(C)C[C@@H]1OCCCC[C@H](C)Oc2ccc(NS(C)(=O)=O)cc2C(=O)N([C@H](C)CO)C[C@@H]1C` was “inactive”.
Regarding `Cc1ccc(S(=O)(=O)Nc2ccc3c(c2)C(=O)N([C@H](C)CO)C[C@H](C)[C@@H](CN(C)C(=O)Nc2ccc(C(F)(F)F)cc2)OCCCC[C@H](C)O3)cc1`, the cytotoxicity call was “inactive”.
Turning to `C[C@H](CO)N1C[C@H](C)[C@@H](CN(C)Cc2ccccn2)Oc2ncc(C#Cc3cccc(F)c3)cc2C1=O`, the cytotoxicity call was “inactive”.
The value for `C[C@H](CO)N1C[C@H](C)[C@H](CN(C)S(=O)(=O)c2ccccc2)Oc2c(NC(=O)Nc3cccc4ccccc34)cccc2C1=O` was “inactive”; that for `COc1ccc2c3c([nH]c2c1)[C@H](CO)N(C[C@]13CN(CCc2ccccc2)C1)C(=O)CN1CCOCC1` was “inactive”; that for `C[C@@H]1CN([C@@H](C)CO)C(=O)c2cc(NC(=O)Nc3ccc(F)cc3)ccc2O[C@@H](C)CCCCO[C@H]1CN(C)Cc1ccc(C(=O)O)cc1` was “inactive”.
Regarding `CC(C)(C)OC(=O)C[C@@H]1CC=CC[C@H](CC(=O)NCCO)C(=O)NCCOC1=O`, the cytotoxicity call is “inactive”.
With `COc1ccc(CN(C)C[C@H]2Oc3ccc(NS(=O)(=O)c4c(C)noc4C)cc3CC(=O)N([C@H](C)CO)C[C@@H]2C)cc1`, the cytotoxicity call is “inactive”.
`C[C@@H]1O[C@H](O[C@@H]2[C@H](O)C[C@@]3(C)[C@@H](CC[C@]4(C)[C@H]3CC=C3[C@H]5CC(C)(C)CC[C@@]5(C(=O)O[C@H]5O[C@@H](C)[C@@H](O)[C@H](O[C@H]6OC[C@@H](O)[C@@H](O)[C@@H]6O)[C@H]5O[C@@H]5O[C@H](C)[C@H](O)[C@H](O[C@@H]6OC[C@H](O)[C@H](O[C@@H]7O[C@H](C)[C@@H](O)[C@H](O)[C@@H]7O)[C@H]6O)[C@H]5O)[C@@H](O)C[C@@]34C)[C@]2(C)CO)[C@@H](O)[C@H](O[C@H]2OC[C@@H](O)[C@@H](O[C@H]3OC[C@@H](O[C@H]4OC[C@@](O)(CO)[C@@H]4O)[C@@H](O)[C@@H]3O)[C@@H]2O)[C@@H]1O`: the cytotoxicity call was “inactive”.
With `C[C@@H]1CCCCO[C@H](CN(C)C(=O)Nc2ccc(C(F)(F)F)cc2)[C@H](C)CN([C@H](C)CO)C(=O)c2cc(NC(=O)Cc3ccccc3)ccc2O1`, the cytotoxicity call was “inactive”.
For `C[C@@H]1CN([C@H](C)CO)C(=O)c2cccc(NC(=O)Nc3ccccc3)c2O[C@@H]1CN(C)Cc1ccc(Cl)c(Cl)c1`, the cytotoxicity call was “inactive”.
The value for `C[N+](C)(C)CCCC[C@@H]1NC(=O)[C@@H]2C[C@H](C(=O)NCCCCCCNC(=O)CS)[C@H](c3ccc(O)cc3)N2C1=O` was “inactive”; that for `C[C@H]1CN([C@@H](C)CO)C(=O)c2cc(C#Cc3ccccc3)cnc2O[C@H]1CN(C)C(=O)CCN1CCCCC1` was “active”.
`C[C@H]1CN([C@@H](C)CO)C(=O)c2cc(NC(=O)CCCCCC(=O)Nc3ccccc3N)ccc2O[C@@H]1CN(C)C(=O)Nc1ccc(C(F)(F)F)cc1`: the cytotoxicity call is “inactive”.
The value for `CCc1ccc(-c2cc3c(=O)n(CC(=O)NCCN4CCOCC4)nc(C)n3n2)cc1` was “inactive”; that for `C[C@@H]1CCCCO[C@H](CN(C)C(=O)Nc2ccc(C(F)(F)F)cc2)[C@@H](C)CN([C@@H](C)CO)C(=O)c2cc(NS(=O)(=O)c3ccc(Cl)cc3)ccc2O1` was “inactive”; that for `Cc1ccc(S(=O)(=O)Nc2ccc3c(c2)C(=O)N([C@H](C)CO)C[C@@H](C)[C@@H](CN(C)Cc2ccc(-c4ccccc4)cc2)O3)cc1` was “active”.
The value for `C[C@@H]1CN([C@H](C)CO)C(=O)c2cc(NC(=O)Nc3ccc(C(F)(F)F)cc3)ccc2O[C@@H]1CN(C)Cc1ccc(Cl)c(Cl)c1` was “active”.
For the molecule `C[C@@H]1CN([C@H](C)CO)C(=O)c2cc(C3=CCCC3)cnc2O[C@H]1CN(C)S(=O)(=O)c1cn(C)cn1`, the cytotoxicity call is “inactive”.
The value for `C[C@H](CO)N1C[C@H](C)[C@@H](CN(C)C(=O)NC2CCCCC2)OCCCC[C@H](C)Oc2ccc(NC(=O)CCC(F)(F)F)cc2C1=O` was “inactive”; that for `C[C@@H]1CN([C@H](C)CO)C(=O)c2cc(NS(=O)(=O)c3cn(C)cn3)ccc2O[C@H]1CN(C)Cc1ccncc1` was “inactive”.
The value for `COc1ccc2c3c(n(c2c1)C)[C@H](CO)N(C[C@]13CCN(CC1)C(=O)Nc1cccc(c1)F)C(=O)CN1CCOCC1` was “inactive”; that for `C[C@H]1CN([C@@H](C)CO)C(=O)c2cccc(NC(=O)c3ccc(-c4nccs4)cc3)c2O[C@@H]1CN(C)Cc1ccc2c(c1)OCO2` was “inactive”; that for `COc1ccc(S(=O)(=O)N(C)C[C@@H]2Oc3ccc(N(C)C)cc3C(=O)N([C@H](C)CO)C[C@@H]2C)cc1` was “inactive”.
To `C[C@H]1CCCCO[C@H](CN(C)C(=O)Nc2ccc(C(F)(F)F)cc2)[C@@H](C)CN([C@@H](C)CO)C(=O)c2cc(NS(=O)(=O)c3ccccc3)ccc2O1` belongs “active”.
Consider `CS(=O)(=O)Nc1ccc([N+](=O)[O-])cc1Oc1ccccc1`, for which the cytotoxicity call was “inactive”.
To `Cn1cc(CO)cn1` belongs “inactive”; to `COc1ccc(S(=O)(=O)N(C)C[C@@H]2OCCCC[C@@H](C)Oc3ccc(NC(=O)C4CCCCC4)cc3C(=O)N([C@H](C)CO)C[C@H]2C)cc1`, “active”; to `Cc1ccc(S(=O)(=O)Nc2ccc3c(c2)CC(=O)N([C@H](C)CO)C[C@H](C)[C@H](CN(C)Cc2ccc(-c4ccccc4)cc2)O3)cc1`, “active”.
The value for `Cc1noc(C)c1NC(=O)Nc1ccc2c(c1)C(=O)N([C@@H](C)CO)C[C@@H](C)[C@H](CN(C)C(=O)Nc1cccc3ccccc13)O2` was “inactive”; that for `C=C1C(=O)OC2CC3(C)CCCC(C)C3=CC12` (stereo unspecified) was “active”.
For the molecule `Nc1ncnc2c1ncn2C1OC(COP(=O)(O)O)C(O)C1O` (stereo unspecified), the cytotoxicity call is “inactive”.
To `COc1ccc(cc1)CN1C[C@]2(CN(C2)C(=O)Cc2ccncc2)c2c([nH]c3cc(ccc23)OC)[C@H]1CO` belongs “inactive”.

For the origin of these results see the antibiotic and cytotoxicity screens of Wong et al. (2023).
